SMILES strings stand for the structures. Screen size: about 52,000 compounds; about 4,300 (8.3%) were called active. Cut-off read from the data, not from the text of the source: active = survival mostly below about 52% (no sharp cut-off); inactive = mostly above about 56%. Only a selection was taken, and actives are over-represented in it overall.

The assay has as its system DeltatarO mutant. Kind of assay: growth inhibition of S. aureus wild type versus tarO mutant, primary screen, teichoic acid synthesis inhibitors, RN4220, OD600 (AID 463173). The note with it: OD600, 18 h, hits give low values, screened at 18.75 µg/mL (by protocol).
On to `CC1CCc2c(sc3nnn(CCCCOc4ccc(Cl)cc4)c(=O)c23)C1` (centres undefined), for which the survival is 107% (inactive).

Consider `COc1cc(Cl)c(C)cc1NC(=O)CCc1c(C)nc2cc(-c3cccc(F)c3)nn2c1C`, for which the survival was 74% (inactive).

Turning to `CCN(Cc1ccccc1)S(=O)(=O)c1cc(Br)cc2c1N(C(=O)C1CC1)CC2`, the survival is 58% (inactive).

`Cc1ccc2cccc(NC(=O)c3cccc4c(Br)cccc34)c2n1`: the survival was 134% (inactive).

On to `CCOC(=O)c1c(C)n(-c2ccccc2)c2ccc(OC(=O)c3ccccc3)cc12`, for which the survival is 3% (active).

With `COc1ccc(-c2cc3c(=O)n(CC(=O)Nc4ccccc4C(F)(F)F)ccn3n2)cc1OC`, the survival was 86% (inactive).

Take `CCOc1cccc2sc(NC(=O)c3ccc(S(=O)(=O)N4CCc5ccccc54)cc3)nc12`: the survival was 71% (inactive).

Regarding `Cc1cc(-c2ccccc2)n2nc(N)nc2n1`, the survival is 99% (inactive).

With `CC(=O)Nc1cccc(-c2nnc(SCC(=O)c3ccc([N+](=O)[O-])cc3)o2)c1`, the survival is 130% (inactive).

Take `CCc1ccc(C(=O)c2cn(CC(=O)Nc3ccc4c(c3)OCO4)c3ccc(Cl)cc3c2=O)cc1`: the survival is 72% (inactive).

Consider `CCCN1C(C(=O)c2ccccc2)=C(OC(=O)c2ccc(OC)cc2)c2ccccc2S1(=O)=O`, for which the survival is 56% (inactive).

With `COc1ccc2oc(-c3cccc(NC(=O)c4ccc(C#N)cc4F)c3)nc2c1`, the survival is 79% (inactive).

Turning to `CCOC(=O)CSc1nc2ccccc2c(=O)n1-c1ccc(C(=O)NCCOC)cc1`, the survival was 96% (inactive).

Regarding `COc1ccc(-c2cc(C(=O)Oc3ccc(C)c(C)c3)c3ccccc3n2)cc1`, the survival was 40% (active).

On to `O=C(CCc1nc2cccnc2n1Cc1ccccc1)NCc1cccc(Cl)c1`, for which the survival is 51% (active).

Take `CC(C)OCCCNC(=O)c1c2c(nc3ccccc13)C(=O)N(C1CCCCC1)C2`: the survival is 25% (active).

`COc1ccc(NC(=O)CC(C)S(=O)(=O)c2cc3c(cc2C)NC(=O)CO3)cc1OC` (centres undefined): the survival is 88% (inactive).

For `O=C(CCNS(=O)(=O)c1ccc(Br)s1)Nc1ccc(Br)cc1`, the survival is 40% (active).

As to `CCC(=O)C1=C(c2ccc(F)cc2)N(C(=O)CC)n2c(nnc2-c2ccc(OC)cc2)S1`, the survival was 66% (inactive).

As to `Cc1ccc(-n2nc(C(=O)NCc3ccc(F)cc3Cl)c3c4ccccc4n(C)c3c2=O)cc1`, the survival was 131% (inactive).

As for `CCOc1nc(-c2ccc(C)cc2)ccc1-c1noc(-c2ccccc2F)n1`, the survival was 54% (inactive).

On to `CCCNC(=O)c1cc2n(n1)CCCN(Cc1ccc(C)cc1)C2=O`, for which the survival is 131% (inactive).

For `Cc1cccc(-c2noc(-c3ccc(N4CCOCC4)c([N+](=O)[O-])c3)n2)c1`, the survival is 67% (inactive).

On to `Cc1nc(-n2nc(C)c(CCC(C)C)c2C)sc1C(=O)Nc1cccc(Cl)c1`, for which the survival is 122% (inactive).

For `COc1ccc(-c2cc(C(F)(F)F)nc(SCCC(=O)Nc3cccc(OC)c3)n2)cc1`, the survival was 69% (inactive).

As for `CCOC(=O)c1c(C)[nH]c(C)c1S(=O)(=O)N1CCCC(C(=O)Nc2ccc(C)c(N(C)C)c2)C1` (centres undefined), the survival was 88% (inactive).

In the case of `Cc1cccc(NC(=O)CS(=O)(=O)c2cccc3nsnc23)c1`, the survival was 74% (inactive).

Turning to `COc1ccc(-c2nc3c4ccccc4n(CC(=O)Nc4cc(F)ccc4F)c(=O)n3n2)cc1`, the survival was 84% (inactive).

Turning to `Cc1ccc(S(=O)(=O)NCc2nc(-c3cccc(C)c3)no2)cc1`, the survival is 100% (inactive).

For the compound `CC(C)c1ccc(NC(=O)CSc2ncnc3c2sc2ccccc23)cc1`, the survival is 70% (inactive).

On to `O=c1oc2c(F)cc(F)cc2cc1S(=O)(=O)c1ccc(F)cc1`, for which the survival was 60% (inactive).

With `Cc1ccc2c(=O)cc(C(=O)Nc3ccc(S(=O)(=O)N4CCC(C)CC4)cc3)oc2c1C`, the survival was 60% (inactive).

With `COc1cccc(CN(C(=O)c2oc3cc(C)ccc3c2C)C2CCS(=O)(=O)C2)c1` (centres undefined), the survival was 57% (inactive).

Turning to `Cc1ccc(C(=O)N(Cc2ccco2)Cc2sccc2C)cc1`, the survival is 44% (inactive).

For `O=C(CSCc1ccccc1Cl)N/N=C/c1ccco1`, the survival was 101% (inactive).

As for `CCOC(=O)c1c(NC(=O)c2cc(C)on2)sc(C)c1C`, the survival was 47% (active).

`CC(=O)Nn1c(C)nc2ccccc2c1=O`: the survival is 75% (inactive).

As for `COc1ccc2c(c1)Cc1sc(NC(=O)c3ccccc3C)nc1-2`, the survival was 102% (inactive).

As to `Cc1ccccc1NC(=O)c1c(NC(=O)c2ccncc2)sc2c1CCC(C(C)(C)C)C2` (centres undefined), the survival was 110% (inactive).

Turning to `COc1ccc(C(=O)O)cc1Nc1nc2ccc(C)cc2n2cnnc12`, the survival is 117% (inactive).

Turning to `CCc1c(C)sc(NC(=O)c2cc(-c3ccc(OC)cc3)on2)c1C#N`, the survival was 50% (active).

Turning to `CCOc1ccc(NC(=O)c2cc(=O)c3cc(CC)ccc3o2)cc1`, the survival was 57% (inactive).

As for `CCc1nc2nc(C)c(NS(=O)(=O)c3ccc(F)c(C)c3)c(=O)n2[nH]1`, the survival is 123% (inactive).

`O=S(=O)(Nc1ccc(-c2ccc(N3CCCC3)nn2)cc1)c1ccc(Br)cc1`: the survival was 94% (inactive).

As to `CC(C)(Cc1nc2ccccc2[nH]1)c1nc2ccccc2[nH]1`, the survival was 97% (inactive).

Turning to `CCCSc1ncc(Cl)c(C(=O)Nc2scc(-c3ccc(C)cc3)c2C(=O)OCC)n1`, the survival was 62% (inactive).

On to `Cn1c(=O)n(CCCc2ccccc2)c(=O)c2c1nc1n2CCN1c1ccccc1`, for which the survival was 75% (inactive).

`Cc1ccc2c(Sc3ccccc3)c(C(=O)NCc3ccccc3F)[nH]c2c1`: the survival is 90% (inactive).

As to `COc1ccc(NC(=O)Cn2cc(C(=O)C3CC3)c3ccccc32)cc1`, the survival is 88% (inactive).

For `Cc1ccc(-c2nn3c(C)nnc3c3ccccc23)cc1S(=O)(=O)NC(C)(C)CO`, the survival was 74% (inactive).

`Cc1ccc(Sc2c(C)nn(-c3ccccc3)c2OC(=O)CC(C)C)cc1`: the survival was 21% (active).

`CCOc1nc(Nc2ccc(OC)cc2)nc(N2CCOCC2)n1`: the survival is 70% (active).

With `CCOc1cc(CNC(=O)Cn2c(=O)c3cccn3c3ccc(F)cc32)cc(OCC)c1OCC`, the survival was 50% (inactive).

On to `Cc1ccc2oc(=O)n(CCNC(=O)Nc3ccc(C)c(F)c3)c2c1`, for which the survival was 108% (inactive).

With `Cc1ccc(OCCn2c(-c3ccc(Cl)cc3)nc3ccccc3c2=O)c(C)c1`, the survival was 63% (inactive).

As for `Cn1c(NCCN)nc2c1c(=O)n(Cc1ccccc1)c(=O)n2C`, the survival is 50% (inactive).

For the compound `CCCCN(CC)CCNC(=O)Cn1cnc2sc(C)c(S(=O)(=O)N3CCC(C)CC3)c2c1=O`, the survival was 69% (inactive).

For the compound `COc1ccc(C(=O)NCCn2cc(SCC(=O)Nc3cccc(C)c3)c3ccccc32)cc1`, the survival was 60% (inactive).

Consider `COc1ccccc1CNC(=O)CCC1N=C2c3ccccc3N=C(SCc3ccc(Cl)cc3)N2C1=O` (centres undefined), for which the survival was 32% (active).

In the case of `O=C(Nc1nc(-c2ccc(Br)cc2)ns1)c1ccc(F)cc1`, the survival is 52% (inactive).

As for `Cc1cccc(-c2nc(C)c(CCNC(=O)C(=O)Nc3ccccc3C#N)s2)c1`, the survival was 85% (inactive).

For the compound `Cc1ccc(Cl)cc1N1CCN(C(=O)COCc2cc(-c3ccc4c(c3)OCO4)on2)CC1`, the survival is 95% (inactive).

Regarding `CC(C)=CCC(C)(C)CNc1ccc(C)cc1`, the survival was 66% (inactive).

On to `O=C(CSc1nnc(-c2ccccc2Br)n1-c1ccccc1)c1ccc(F)cc1`, for which the survival was 17% (active).

On to `O=C(Nc1nnc(S(=O)(=O)N2CCOCC2)s1)c1ccccc1F`, for which the survival was 86% (inactive).

On to `CN1CCN(c2oc(-c3ccc(COc4ccc(Cl)cc4)o3)nc2C#N)CC1`, for which the survival was 45% (active).

In the case of `O=C(NCc1ccc(Cl)cc1)c1cnc(N2CCCCC2)c2ccccc12`, the survival was 84% (inactive).

With `COc1ccccc1Nc1cc(C(=O)NCc2cccs2)c2ccccc2n1`, the survival is 73% (inactive).

As to `Cc1ccccc1Nc1c(-c2ccc(N3CCOCC3)cc2)nc2ccc(Br)cn12`, the survival was 74% (inactive).

Turning to `Cc1ccc(OCc2ccc(-c3nc(C#N)c(NCc4cccnc4)o3)o2)cc1`, the survival was 51% (inactive).

On to `CCOC(=O)c1cnc2ccccc2c1NCC(C)O` (centres undefined), for which the survival was 89% (inactive).

As for `O=C(COCc1cc(-c2cccs2)on1)NCc1cccc(Cl)c1`, the survival is 117% (inactive).

Regarding `COC(=O)c1ccc(Nc2cc(=O)[nH]c(=O)[nH]2)cc1`, the survival was 79% (inactive).

In the case of `Cc1oc2ccc(O)c(CN(C)Cc3ccccc3)c2c1C(=O)Nc1cccc(Cl)c1C`, the survival was 11% (active).

For the compound `CCOc1ccc(CCNC(=O)c2cc3c(=O)n(C)c4ccccc4c3s2)cc1OCC`, the survival was 56% (inactive).

For `CCCn1c(=NC(=O)c2cc3ccccc3o2)c(C(=O)OCC)cc2c(=O)n3ccccc3nc21`, the survival is 27% (active).

For `CSc1nc(NNC(=O)c2ccco2)c2c3c(sc2n1)COC(C)(C)C3`, the survival was 81% (inactive).

As to `CCCCOC(=O)CSc1ncnc2sc3c(c12)CCC(C)C3` (centres undefined), the survival is 17% (active).

On to `CC(=O)N1CCN(C2=NC(=O)C(=C3CCCCC3)S2)CC1`, for which the survival is 75% (inactive).

For the compound `CCCc1ccc(-c2ccc(C(=O)Oc3ccc(Br)cc3)cc2)nc1`, the survival was 136% (inactive).

In the case of `CCOC(=O)c1cc2c(=O)n3ccccc3nc2n(CC2CCCO2)c1=NC(=O)c1ccccc1F` (centres undefined), the survival is 44% (active).

Regarding `COc1ccc(CCNC(=O)CCn2c(=O)c3cccn3c3cccnc32)cc1OC`, the survival was 82% (inactive).

Turning to `CCc1c(C)c2ccc(O)c(CN3CCN(c4ccc(OC)cc4)CC3)c2oc1=O`, the survival was 55% (inactive).

Turning to `COC(=O)c1ccc(NC(=O)CSc2nc(C)cc(C)c2C(=O)Nc2ccccc2)cc1`, the survival was 44% (inactive).

For the compound `CCCC1N=C2c3ccccc3N=C(SCC(=O)NCCc3ccc(Cl)cc3)N2C1=O` (centres undefined), the survival was 93% (inactive).

As for `COc1ccc(-n2nnnc2C2CCN(S(=O)(=O)c3ccc(C)cc3)CC2)cc1`, the survival was 99% (inactive).

Turning to `Cc1ccc(C(=O)Nc2sc3c(c2C(=O)NCc2ccco2)CCC(C(C)(C)C)C3)cc1` (centres undefined), the survival is 64% (inactive).

For the compound `CCOc1ccc(CNCc2c(C(=O)O)c(C)n(Cc3c(F)cccc3Cl)c2C)cc1OC`, the survival is 56% (inactive).

Regarding `COc1cccc(CNc2nc3c(-c4ccccc4)nnn3c3ccccc23)c1`, the survival is 84% (inactive).

The values are drawn from PubChem BioAssay AID463173 (ICCB-Longwood Screening Facility, Harvard Medical School, 2010).
